Laboratory results published in PubChem BioAssay (Tox21).
Values joined by “and” are separate entries in the source; they are usually repeats but may differ in a detail not shown here. Identical values can stand only once. Results filed as inconclusive are left out. Where a call stands in place of a potency, no number is given. Active and inactive are the calls of the source. Calls follow the shape of the dose curve; as a rule, active = well fitted curve in the direction sought with a large enough effect in the repeat runs; inconclusive = weak or mixed curves; inactive = no such curve, though single readings can be large; an effect the other way counts as inactive or inconclusive.

What was measured:
[1] = target: Cytochrome P450 1A2 (Homo sapiens) (UniProt P05177); assay: Cytochrome P450 Family 1 Subfamily A Member 2 (CYP1A2) small molecule antagonists: luciferase reporter qHTS assay (AID 1671199); also: potency is read from the fitted curve at half-maximal effect
Chain of Cytochrome P450 1A2 (Homo sapiens) (P05177 whole entry, looked up): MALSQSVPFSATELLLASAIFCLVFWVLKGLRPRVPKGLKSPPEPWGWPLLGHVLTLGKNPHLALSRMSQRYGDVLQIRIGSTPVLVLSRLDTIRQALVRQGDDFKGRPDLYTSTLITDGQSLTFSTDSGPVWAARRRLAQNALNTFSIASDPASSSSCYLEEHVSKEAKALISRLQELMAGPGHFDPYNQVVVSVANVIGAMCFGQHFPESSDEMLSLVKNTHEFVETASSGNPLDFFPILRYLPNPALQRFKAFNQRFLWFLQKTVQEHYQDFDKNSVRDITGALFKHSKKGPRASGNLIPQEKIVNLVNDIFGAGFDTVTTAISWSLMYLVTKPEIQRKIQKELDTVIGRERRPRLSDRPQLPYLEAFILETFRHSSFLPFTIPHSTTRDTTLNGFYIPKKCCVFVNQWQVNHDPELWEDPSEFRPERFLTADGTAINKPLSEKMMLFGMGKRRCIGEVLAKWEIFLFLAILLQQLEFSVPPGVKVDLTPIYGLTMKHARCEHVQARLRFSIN
Method in brief: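 Read-out is luminescence from luciferin detection reagent (20 min) proportional to CYP1A2 activity; compounds in DMSO preincubated 10 min with enzyme and proluciferin substrate, then NADPH regeneration solution, 1 h, room temperature.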

[2] = target: Voltage-gated inwardly rectifying potassium channel KCNH2 (Homo sapiens) (UniProt Q12809); assay: Human Ether-a-go-go-Related Gene (hERG) channel small molecule antagonists: fluorescence cell-based qHTS assay (AID 1671200); also: potency is read from the fitted curve at half-maximal effect
Chain of Voltage-gated inwardly rectifying potassium channel KCNH2 (Homo sapiens) (Q12809 whole entry, looked up): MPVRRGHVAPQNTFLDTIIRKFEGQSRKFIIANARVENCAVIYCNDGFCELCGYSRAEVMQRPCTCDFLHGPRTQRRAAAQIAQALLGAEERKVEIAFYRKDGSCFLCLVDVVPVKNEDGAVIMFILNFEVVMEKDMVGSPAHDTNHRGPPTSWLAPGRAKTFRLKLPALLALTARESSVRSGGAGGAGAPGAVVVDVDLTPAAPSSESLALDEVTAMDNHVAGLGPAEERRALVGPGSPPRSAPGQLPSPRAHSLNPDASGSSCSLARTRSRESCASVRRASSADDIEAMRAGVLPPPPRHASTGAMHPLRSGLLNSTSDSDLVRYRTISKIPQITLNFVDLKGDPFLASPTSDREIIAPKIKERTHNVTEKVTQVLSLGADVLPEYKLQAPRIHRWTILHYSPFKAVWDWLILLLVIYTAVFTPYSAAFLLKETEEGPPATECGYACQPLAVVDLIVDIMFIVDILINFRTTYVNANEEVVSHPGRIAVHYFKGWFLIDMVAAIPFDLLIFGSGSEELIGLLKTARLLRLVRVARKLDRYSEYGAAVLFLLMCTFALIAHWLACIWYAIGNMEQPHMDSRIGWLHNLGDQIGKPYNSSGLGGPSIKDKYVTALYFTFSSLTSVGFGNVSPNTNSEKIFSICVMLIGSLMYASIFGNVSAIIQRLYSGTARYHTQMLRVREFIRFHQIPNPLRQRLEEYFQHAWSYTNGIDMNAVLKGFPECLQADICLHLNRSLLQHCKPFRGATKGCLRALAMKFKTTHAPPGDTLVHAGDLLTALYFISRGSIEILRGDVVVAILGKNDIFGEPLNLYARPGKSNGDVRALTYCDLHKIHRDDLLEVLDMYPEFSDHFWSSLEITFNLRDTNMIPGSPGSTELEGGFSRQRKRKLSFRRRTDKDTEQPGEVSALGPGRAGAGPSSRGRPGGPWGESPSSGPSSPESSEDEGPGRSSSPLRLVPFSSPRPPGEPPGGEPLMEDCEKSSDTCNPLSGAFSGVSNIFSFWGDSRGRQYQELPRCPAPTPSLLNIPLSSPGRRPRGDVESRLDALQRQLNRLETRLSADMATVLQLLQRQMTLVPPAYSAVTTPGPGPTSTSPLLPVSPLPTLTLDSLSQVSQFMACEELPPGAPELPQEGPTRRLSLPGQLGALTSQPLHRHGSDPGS
Method in brief: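 Read-out: thallium influx as a surrogate for potassium, tracked as fluorescence (480 nm ex/540 nm em) every second for 2 min after Stimulus Buffer addition in dye-loaded hERG-U2OS cells.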

[3] = target: Cytochrome P450 3A4 (Homo sapiens) (UniProt P08684); assay: Cytochrome P450 Family 3 Subfamily A Member 4 (CYP3A4) small molecule antagonists: luciferase reporter qHTS assay (AID 1671201); also: series mostly up to about 120 µM
Chain of Cytochrome P450 3A4 (Homo sapiens) (P08684 whole entry, looked up): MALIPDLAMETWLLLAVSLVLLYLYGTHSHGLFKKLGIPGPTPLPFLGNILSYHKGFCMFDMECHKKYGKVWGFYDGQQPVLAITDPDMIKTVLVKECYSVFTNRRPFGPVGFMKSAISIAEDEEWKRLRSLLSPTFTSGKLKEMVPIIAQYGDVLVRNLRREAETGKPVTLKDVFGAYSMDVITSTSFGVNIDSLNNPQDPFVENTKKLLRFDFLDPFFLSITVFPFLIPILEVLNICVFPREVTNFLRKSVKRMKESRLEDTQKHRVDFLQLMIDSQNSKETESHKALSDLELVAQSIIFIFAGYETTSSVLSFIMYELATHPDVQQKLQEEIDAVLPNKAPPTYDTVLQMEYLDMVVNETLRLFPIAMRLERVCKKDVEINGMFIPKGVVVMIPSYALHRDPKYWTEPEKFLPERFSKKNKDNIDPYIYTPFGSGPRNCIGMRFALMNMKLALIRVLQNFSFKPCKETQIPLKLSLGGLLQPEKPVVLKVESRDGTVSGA
Method in brief: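 Luminescent readout (RLU) proportional to CYP3A4 activity, from luciferin generated off a proluciferin substrate. Enzyme–substrate mix plus compound 10 min at room temp, NADPH regeneration 1 h, detection reagent 20 min.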
Also: nearly all actives have a fitted effect of over 50% in size.

| SMILES | Potency [1] | Potency [2] | Potency [3] |
| --- | --- | --- | --- |
| c1ccc(C(O[C@@H]2CCCN(CCc3ccc4c(c3)OCO4)C2)c2ccccc2)cc1 | 39.9 µM (active) | 0.977 µM (active) | – |
| COc1ccc2cc1Oc1ccc(cc1)C[C@H]1c3c(cc4c(c3Oc3cc5c(cc3OC)CCN(C)[C@@H]5C2)OCO4)CCN1C | inactive | 9.52 µM (active) | – |
| CCCCCCCCCCC[C@@H](C[C@@H]1OC(=O)[C@H]1CCCCCC)OC(=O)[C@H](CC(C)C)NC=O | 24.5 µM (active) | inactive | – |
| CCCCCCCCCCCCCCCC[N+](C)(C)CC | inactive | – | – |
| CCN1C(=O)c2ccccc2C1Nc1ccc(OCCN2CCCCC2)cc1 (stereo not given) | inactive | inactive | – |
| O=C(O)c1cc(O)c2ccccc2c1O | 5.64 µM (active) | – | – |
| CCCCCCCC/C=C\CCCCCCCCN | 12.9 µM (active) | inactive | – |
| O=[N+]([O-])c1ccc(O)cc1C(F)(F)F | 35.6 µM (active) | inactive | – |
| CCOC(=O)Cn1cccc1-c1nc(-c2ccc(OC)cc2)c(-c2ccc(OC)cc2)s1 | inactive | inactive | – |
| CCO[C@@H]1O[C@H](C(COCc2ccccc2)OCc2ccccc2)[C@H](OCc2ccccc2)[C@H]1O (stereo not given in full) | inactive | inactive | – |
| CC(=O)Oc1cc2c(s1)CCN(C(C(=O)C1CC1)c1ccccc1F)C2 (stereo not given) | inactive | – | – |
| CN1CCN(Cc2cc(-c3ccc4[nH]c(=O)oc4c3)co2)[C@@H](c2ccc(F)cc2)C1 | inactive | – | – |
| O=C(O)[C@H](O)[C@@H](O)[C@H](O[C@@H]1O[C@H](CO)[C@H](O)[C@H](O)[C@H]1O)[C@H](O)CO | inactive | inactive | inactive |
| Cc1cccc(C)c1NC(=O)c1ccc(N)cc1 | inactive | inactive | – |
| CCC(C)n1ncn(-c2ccc(N3CCN(c4ccc(OC[C@H]5CO[C@](Cn6cncn6)(c6ccc(Cl)cc6Cl)O5)cc4)CC3)cc2)c1=O (stereo not given in full) | inactive | inactive | – |
| CNC(=O)c1ccccc1Sc1ccc2c(/C=C/c3ccccn3)n[nH]c2c1 | 2.75 µM (active) | inactive | – |
| COc1ccc2c(c1)c(CC(=O)OC/C=C(\C)CC/C=C(\C)CCC=C(C)C)c(C)n2C(=O)c1ccc(Cl)cc1 | 17.4 µM (active) | inactive | – |
| C#Cc1ccc(-c2ccccc2F)cc1 | 0.911 µM (active) | inactive | – |

| SMILES | Potency [1] | Potency [2] | Potency [3] |
| --- | --- | --- | --- |
| CCCCC(CC)COC(=O)CCCCC(=O)OCc1ccccc1 (stereo not given) | 56.4 µM (active) | inactive | – |
| C#CC1(O)CC[C@H]2[C@@H]3CCC4=CCCC[C@@H]4[C@H]3CC[C@@]21C (stereo not given in full) | 39.9 µM (active) | – | – |
| O=[N+]([O-])c1cccc(C(F)(F)F)c1 | inactive | inactive | inactive |
| CCCCNS(=O)(=O)c1ccc(C)cc1 | 31.7 µM (active) | inactive | – |
| O=C(Nc1ccc2c(O)c(N=Nc3ccc(N=Nc4ccc(S(=O)(=O)O)cc4)cc3)c(S(=O)(=O)O)cc2c1)c1ccccc1 | 35.6 µM (active) | inactive | – |
| COc1c(C)c2c(c(O)c1C/C=C(\C)CCC(=O)OCCN1CCOCC1)C(=O)OC2 | inactive | inactive | – |
| CCCCC(CC)CN1CN(CC(CC)CCCC)CC(C)(N)C1 (stereo not given) | inactive | 2.68 µM (active) | – |
| CN(C)[C@@H](CCOc1cccc2ccccc12)c1ccccc1 | 7.76 µM (active) | 6.01 µM (active) | – |
| CCC(CC)(CC(=O)Nc1cccc(/C=C/c2nc(C3CCC3)cs2)c1)C(=O)O | 24.5 µM (active) | inactive | – |
| C=CC(=O)OCCOC(=O)C=C | inactive | inactive | inactive |
| CC(C)(C)NSc1nc2ccccc2s1 | 32.2 µM (active) | inactive | – |
| C#C[C@]1(OC(C)=O)CC[C@H]2[C@@H]3CCC4=C/C(=N/O)CC[C@@H]4[C@H]3CC[C@@]21CC | inactive | inactive | – |
| O=C1CCCCCCCCCCCCCCCO1 | inactive | inactive | – |
| C#C[C@]1(O)CC[C@H]2[C@@H]3[C@H](C)CC4=C(CCC(=O)C4)[C@H]3CC[C@@]21C | 24.5 µM (active) | inactive | – |
| CC(N=C(NC#N)Nc1ccncc1)C(C)(C)C (stereo not given) | inactive | inactive | – |
| CN(C)c1ccc(C(=C2C=CC(=[N+](C)C)C=C2)c2ccc(N(C)C)cc2)cc1 | 11.2 µM (active) and 20 µM (active) and 10.2 µM (active) | 3.45 µM (active) and 3.47 µM (active) and 2.68 µM (active) | – |
| CCCc1ccc(OCC(=O)N2CCN(C(=O)COc3ccc(CCC)cc3OC)CC2)c(OC)c1 | inactive | 1.34 µM (active) | – |
| O=C1CCc2cc(OCCCCc3nnnn3C3CCCCC3)ccc2N1 | inactive | inactive | – |
